Test results as given in PubChem BioAssay (NCATS).
Several values for one entry are separate records, joined by “and”; a condition that tells them apart may be missing. Equal values may be shown once. Records with an inconclusive call do not appear. Activity calls are given as the source filed them. Unless noted, calls come from the whole dose curve; as a rule, active = well fitted curve in the direction sought with a large enough effect; inconclusive = small, poorly fitted or top-dose-only effect, or another doubt; inactive = no such curve, though single readings can be large; an effect the other way counts as inactive or inconclusive.

Key:
[1] = biological target: M-phase phosphoprotein 8 (Homo sapiens) (UniProt Q99549); experiment: qHTS Validation Assay for Inhibitors for MPP8 Chromodomain Interactions with Methylated Histone Tails (AID 488949); conditions: AlphaScreen MPP8 binding to H3K9me3 peptide; series mostly up to 57.1 µM;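 note: 50 nM MPP8 with 50 nM peptide preformed then compounds added for 30 min; AlphaScreen signal from MPP8 chromodomain bound to biotinylated H3K9me3 peptide; top concentration of the series differs between compounds; % is set by controls: 0 for no effect and ±100 for the full control effect; nearly all actives have a fitted effect of over 55% in size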
Method in brief: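 Chemiluminescent proximity assay: histidine-tag capture via nickel acceptor beads, biotin peptide via streptavidin donor beads. Protein and peptide each at 50 nM, pH 7.4, with 30 min incubations at room temperature for complex formation, compound exposure and bead binding.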

[2] = biological target: Chromobox protein homolog 1 (Homo sapiens) (UniProt P83916); experiment: qHTS Validation Assay for Inhibitors of HP1-beta Chromodomain Interactions with Methylated Histone Tails (AID 488953); conditions: HP1-beta chromodomain / methylated histone peptide binding assay; series mostly up to 114 µM; note: nearly all actives have a fitted effect of over 50% in size; note: potency is the fitted concentration of half-maximal effect
Method in brief: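 AlphaScreen proximity signal from streptavidin donor and nickel chelate acceptor beads (final 10 ug/mL) after 30 min dark incubation. Compounds had 30 min at room temperature with preformed complex of 50 nM HP1-beta and 50 nM b-H3(1-18)K9me3 in PBS pH 7.4 with 0.01% Tween-20.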

[3] = biological target: Methanococcus maripaludis chaperonin (MmCpn) (UniProt Q6LX38); experiment: High-Throughput Screening for Modulators of Cytosolic Chaperonin Activity: MmCpn Primary Screen (AID 488978); conditions: Purified MmCpn ATPase activity, ADP HTRF detection, 10 min; series mostly up to 76.9 µM; note: 0% is about no effect
Method in brief: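 HTRF readout (320 nm excitation, 590/665 nm emission) of ADP generated by 50 nM MmCpn hydrolysing 30 uM ATP during 10 min at 37C; compound preincubated 5 min RT.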

[4] = biological target: Transient receptor potential cation channel subfamily V member 1 (Homo sapiens) (UniProt Q8NER1); experiment: HTS Assay for Compounds that Act as Enhancers of the Vanilloid Receptor 1 (AID 488979); conditions: TRPV1-expressing cells, enhancer of channel activity; series mostly up to 41.7 µM; note: 0% is about no effect
Method in brief: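 TRPV1-expressing cells loaded with Fluo-8 calcium dye; compounds added and calcium influx read kinetically for 3 min (agonist phase), then capsaicin at EC20 added and read 2 min more for enhancement. Fluorescence ex 480/em 520 nm.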

[5] = biological target: Thyrotropin receptor (Homo sapiens) (UniProt P16473); experiment: qHTS Assay for Antagonists of the Thyroid Stimulating Hormone Receptor (AID 488980); conditions: TSHR-expressing cells, cAMP antagonist read-out; series mostly up to 57.5 µM; note: 0% is about no effect
Method in brief: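 Inhibition of TSH-stimulated cAMP accumulation was quantified by homogeneous time-resolved FRET in TSHR-transfected HEK293 cells. Agonist: TSH, 4 nM final (EC80).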

[6] = biological target: D(1A) dopamine receptor (Homo sapiens) (UniProt P21728); experiment: HTS Assay for Allosteric Agonists of the Human D1 Dopamine Receptor: Primary Screen for Agonists (AID 488981); conditions: Inducible HEK293 T-REx D1 cells, calcium-flux fluorescence, 180 s kinetic; series mostly up to 41.8 µM; note: 0% is about no effect
Method in brief: (§1)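 Tetracycline-induced HEK293 T-REx cells force-coupled to calcium signalling were incubated overnight at 30 C and dye-loaded at room temperature. Calcium flux over 180 s after compound addition flagged agonists; a further 180 s read after EC20 dopamine flagged potentiators.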

[7] = biological target: D(1A) dopamine receptor (Homo sapiens) (UniProt P21728); experiment: HTS Assay for Allosteric Agonists of the Human D1 Dopamine Receptor: Primary Screen for Potentiators (AID 488982); conditions: HEK293 T-REx D1 inducible cells, calcium flux, kinetic fluorescence; series mostly up to 8.37 µM; note: 0% is about no effect
Method in brief: as §1

[8] = biological target: D(1A) dopamine receptor (Homo sapiens) (UniProt P21728); experiment: HTS Assay for Allosteric Agonists of the Human D1 Dopamine Receptor: Primary Screen for Antagonists (AID 488983); conditions: D1 receptor cell assay, antagonist mode, qHTS titration; series mostly up to 41.8 µM;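 note: calcium flux response to an EC80 dopamine challenge measured with no-wash dye; nearly all actives have a fitted effect of over 65% in size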; note: potency is the fitted concentration of half-maximal effect
Method in brief: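 Calcium-flux read-out in inducible HEK293 T-REx cells expressing D1, dye-loaded 30–90 min at room temperature. Kinetic reads: 180 s after compound (agonist phase), then 180 s after an EC80 dopamine challenge.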

[9] = Validation screen for small molecules that induce genotoxicity in human embryonic kidney (HEK293T) cells expressing luciferase-tagged ELG1 (AID 493106); conditions: luminescence; series mostly up to 46.1 µM; note: 0% is about no effect
Method in brief: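 ELG1-luciferase reporter readout (ONE-Glo, 30 min, room temperature) after 16 hr compound treatment at 37 °C of HEK293T cells at 2,000 per well. Rising luminescence flags genotoxic stress.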

[10] = biological target: ATPase family AAA domain-containing protein 5 (Homo sapiens) (UniProt Q96QE3); experiment: Validation screen for small molecules that inhibit ELG1-dependent DNA repair in human embryonic kidney (HEK293T) cells expressing luciferase-tagged ELG1 (AID 493107); conditions: HEK293T ELG1-luciferase level, luminescence, 5-fluorouridine co-treatment, 16 h; series mostly up to 46.1 µM; note: nearly all actives have a fitted effect of over 70% in size; note: potency is the fitted concentration of half-maximal effect
Method in brief: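 Luciferase read-out, ONE-Glo, 30 min at room temperature, follows 16 h co-exposure at 37 C of compound and the DNA-damaging agent 5-fluorouridine. Cells: HEK293T with ELG1-luciferase fusion, 2,000 per well, DMSO as vehicle.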

[11] = biological target: Thyrotropin-releasing hormone receptor (Homo sapiens) (UniProt P34981); experiment: qHTS for Small Molecule Agonists and Allosteric Enhancers of Human TRH Receptor: Validation Screen for Agonists (AID 493127;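 active = calcium activation more than 3 SD above the typical response in the agonist read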;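 note: intracellular calcium rise by fluo-8 fluorescence before TRH EC20 addition; 0% is about no effect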); conditions: TRH receptor agonist cell assay; at 2 µM; stronger effect = higher value
Method in brief: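 Compound-evoked intracellular calcium release in fluo-8-loaded TRHR cells, read kinetically on FDSS (Ex 480/Em 530, 1 s/cycle) after 23 nL pintool transfer. Agonist phase preceded 10 nM TRH EC20 addition.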

[12] = qHTS for Inhibitors of Cell Surface uPA Generation: Validation Assay (AID 493164); conditions: mouse cells, plasminogen activation; series mostly up to 38.3 µM;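 note: RAW 264.7 macrophage cells exposed to compound for 18 h; 0% is about no effect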
Method in brief: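 ATP-Lite luminescence read-out: ATP remains high when uPA activity-dependent LF translocation into the cytoplasm is blocked. RAW 264.7 cells, 18 h compound exposure at 37 C; 7-point titration, 2.45 nM to 38.3 uM final.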

[13] = biological target: Peptidyl-prolyl cis-trans isomerase NIMA-interacting 1 (Homo sapiens) (UniProt Q13526); experiment: qHTS Validation Assay to Find Inhibitors of Pin1 (AID 504536; active = well fitted inhibition curve with a large enough effect in the polarisation, with a control signal flat, not every such curve was filed as active; the % refers to the polarisation;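 note: 0% = full Pin1 enzyme wells and -100% = no-enzyme wells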); conditions: Pin1 fluorescence polarization peptide binding assay; series mostly up to 57.5 µM
Method in brief: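 Fluorescence polarization competition: compounds (titration) displace HiFluor-488-labeled Pin1-1b peptide from Pin1 (0.3 uM final) in pH 7.5 HEPES buffer with DTT, 10 min at room temperature; %Activity normalized to no-enzyme wells, curves fitted.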

[14] = biological target: Phosphoglycerate kinase, glycosomal (Trypanosoma brucei brucei) (UniProt P07378); experiment: qHTS Validation Assay to Find Inhibitors of Phosphoglycerate Kinase (AID 504547); conditions: enzymatic PGK inhibition, coupled luminescence read-out; series mostly up to 57.5 µM;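 note: control wells lack PGK and mark full inhibition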
Method in brief: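 In TEA buffer (100mM, pH 7.6) containing 5mM MgCl2 and 0.01% Tween-20, the GAPDH-coupled PGK reaction proceeded for 60 minutes at room temperature before a single luminescence reading using Kinase-Glo Plus.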

[15] = biological target: phosphoglycerate mutase (Leishmania major) (UniProt Q4Q090); experiment: qHTS Validation Assay to Find Inhibitors of Phosphoglycerate Mutase (AID 504548); conditions: biochemical enzyme activity; series mostly up to 57.5 µM; note: % is set by controls: 0 for no effect and ±100 for the full control effect
Method in brief: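 Luminescent end-point read-out via Kinase-GloPlus after a 10-minute development. Reaction: 1.25nM Leishmania major PGAM with substrate and compound, 45 minutes at room temperature in TEA buffer (pH 7.6) with MgCl2 and Tween-20.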

[16] = Inducers of the Endoplasmic Reticulum Stress Response (ERSR) in human glioma: Validation (AID 504836); conditions: human glioma cells, ER stress response reporter; series mostly up to 38.3 µM; note: 0% is about no effect
Method in brief: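 Stably transfected U87-MG human glioma cells carrying a GRP78-based luminescent sensor were seeded at 1000 cells/well, pin-dosed with compounds and incubated 16 h. Luciferase reagent was then added, and end-point luminescence was read after 10 min at room temperature.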

[17] = biological target: Ubiquitin carboxyl-terminal hydrolase 1 (Homo sapiens) (UniProt O94782); experiment: Inhibitors of USP1/UAF1: Pilot qHTS (AID 504865); conditions: purified USP1/UAF1, Ub-rhodamine cleavage fluorescence; series mostly up to 114 µM;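 note: rhodamine fluorescence freed from ubiquitin-rhodamine substrate followed over time; top concentration of the series differs between compounds; % is set by controls: 0 for no effect and ±100 for the full control effect; nearly all actives have a fitted effect of over 35% in size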
Method in brief: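 Enzyme-free wells gave the negative control, while test wells held 1nM USP1/UAF1 preincubated with compound for 15 min at room temperature. Ub-Rho at 150nM final started the reaction, and fluorescence at 480/540 nm was recorded kinetically.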

[18] = biological target: ATP-dependent 6-phosphofructokinase (Trypanosoma brucei brucei) (UniProt O15648); experiment: qHTS Assay to Find Inhibitors of T. brucei phosphofructokinase: hit validation (AID 492961);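 note: luminescence reports ADP formed as PFK phosphorylates fructose-6-phosphate with ATP; % is set by controls: 0 for no effect and ±100 for the full control effect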; conditions: T. brucei PFK, ADP-Glo luminescence; series mostly up to 51.4 µM
Method in brief: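 PFK 1.25 nM, F6P 0.5 mM, ATP 0.1 mM, MgCl2 5 mM, 0.1 M TEA pH 8.0, Tween20 0.01%, BSA 0.1%; 45 min RT. ADP-Glo two-step detection, luminescence. qHTS titration; curve fitting with curve-class categorization.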

[19] = Nrf2 qHTS screen for inhibitors: Validation (AID 493153; active = well fitted inhibition curve with a large enough effect in the main read-out, with a control signal flat, not every such curve was filed as active); conditions: A549 ARE-Fluc reporter, 18-24 h; Potency: luciferase luminescence; viability change: measured here: cytotoxicity max response; luciferase luminescence, at 46.1 µM (top of the series)
Method in brief: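 Concentration-response on A549 ARE_Fluc reporter cells exposed 18-24 h at 37 C, 5% CO2. Cytotoxicity read first by CellTiter-Fluor fluorescence (Ex 405/Em 525), then Nrf2 inhibition by BugLite luminescence after 15 min.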

[20] = biological target: DNA dC->dU-editing enzyme APOBEC-3G (Homo sapiens) (UniProt Q9HC16); experiment: qHTS for inhibitors of Vif-A3G interactions: Validation (AID 588379); conditions: Vif-A3G protein interaction assay; series mostly up to 46.1 µM; note: 0% is about no effect
Method in brief: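 Yellow fluorescence (Ex 488, Em 500-530) of Vif-coexpressing HeLa A3G-eYFP cells, scanned by Acumen cytometer, reports blocked A3G degradation. Cells plated at 700/well overnight at 37 deg C before compound addition, then a further overnight compound incubation at 37 deg C.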

Chain of Thyrotropin-releasing hormone receptor (Homo sapiens) (P34981 whole entry, looked up): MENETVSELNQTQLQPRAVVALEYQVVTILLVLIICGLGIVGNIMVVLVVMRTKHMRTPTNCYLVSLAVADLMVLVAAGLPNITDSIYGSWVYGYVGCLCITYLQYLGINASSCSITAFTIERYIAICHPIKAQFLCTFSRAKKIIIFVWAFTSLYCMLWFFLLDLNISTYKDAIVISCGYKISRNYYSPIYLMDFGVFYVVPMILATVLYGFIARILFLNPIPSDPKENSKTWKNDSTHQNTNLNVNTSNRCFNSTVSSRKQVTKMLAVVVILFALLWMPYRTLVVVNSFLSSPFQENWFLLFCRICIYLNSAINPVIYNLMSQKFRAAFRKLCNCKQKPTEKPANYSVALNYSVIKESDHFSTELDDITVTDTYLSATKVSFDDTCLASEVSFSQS
Chain of Peptidyl-prolyl cis-trans isomerase NIMA-interacting 1 (Homo sapiens) (Q13526 whole entry, looked up): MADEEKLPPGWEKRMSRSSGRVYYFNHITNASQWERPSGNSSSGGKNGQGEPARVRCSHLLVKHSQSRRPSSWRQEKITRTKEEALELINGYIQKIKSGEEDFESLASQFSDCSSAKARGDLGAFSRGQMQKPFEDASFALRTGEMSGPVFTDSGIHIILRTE
Chain of phosphoglycerate mutase (Leishmania major) (Q4Q090 1-553): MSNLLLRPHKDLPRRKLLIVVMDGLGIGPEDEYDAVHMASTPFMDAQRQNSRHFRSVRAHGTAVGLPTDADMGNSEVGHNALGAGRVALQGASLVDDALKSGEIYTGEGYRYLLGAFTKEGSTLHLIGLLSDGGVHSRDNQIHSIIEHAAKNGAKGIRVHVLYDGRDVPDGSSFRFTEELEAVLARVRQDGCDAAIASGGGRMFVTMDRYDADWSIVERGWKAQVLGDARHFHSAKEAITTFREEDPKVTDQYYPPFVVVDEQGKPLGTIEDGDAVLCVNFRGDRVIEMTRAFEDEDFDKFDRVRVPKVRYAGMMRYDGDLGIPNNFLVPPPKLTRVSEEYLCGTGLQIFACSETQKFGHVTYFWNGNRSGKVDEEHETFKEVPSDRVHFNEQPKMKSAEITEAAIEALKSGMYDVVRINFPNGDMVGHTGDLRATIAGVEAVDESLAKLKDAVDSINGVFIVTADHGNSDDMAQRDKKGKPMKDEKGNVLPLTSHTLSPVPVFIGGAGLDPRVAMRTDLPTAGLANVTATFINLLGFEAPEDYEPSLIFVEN
Chain of Ubiquitin carboxyl-terminal hydrolase 1 (Homo sapiens) (O94782 whole entry, looked up): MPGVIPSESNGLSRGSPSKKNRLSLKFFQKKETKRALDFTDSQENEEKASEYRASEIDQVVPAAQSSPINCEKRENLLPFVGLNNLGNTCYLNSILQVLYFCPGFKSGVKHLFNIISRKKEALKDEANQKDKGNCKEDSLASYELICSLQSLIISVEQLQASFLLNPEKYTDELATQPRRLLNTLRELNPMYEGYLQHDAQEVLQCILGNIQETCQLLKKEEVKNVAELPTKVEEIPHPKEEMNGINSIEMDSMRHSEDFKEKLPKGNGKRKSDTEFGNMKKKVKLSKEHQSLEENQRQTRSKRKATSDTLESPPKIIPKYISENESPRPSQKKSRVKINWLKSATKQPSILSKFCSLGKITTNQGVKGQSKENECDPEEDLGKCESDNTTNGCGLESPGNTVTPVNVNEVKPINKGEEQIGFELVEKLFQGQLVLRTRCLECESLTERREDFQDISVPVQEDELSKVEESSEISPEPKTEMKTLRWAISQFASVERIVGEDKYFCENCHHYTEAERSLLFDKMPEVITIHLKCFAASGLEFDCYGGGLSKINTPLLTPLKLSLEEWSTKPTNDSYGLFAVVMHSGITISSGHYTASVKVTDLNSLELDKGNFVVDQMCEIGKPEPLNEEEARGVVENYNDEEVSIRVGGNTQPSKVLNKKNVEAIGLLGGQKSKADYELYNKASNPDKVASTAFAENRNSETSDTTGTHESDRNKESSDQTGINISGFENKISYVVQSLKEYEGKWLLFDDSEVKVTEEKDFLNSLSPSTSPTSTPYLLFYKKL
Chain of D(1A) dopamine receptor (Homo sapiens) (P21728 whole entry, looked up): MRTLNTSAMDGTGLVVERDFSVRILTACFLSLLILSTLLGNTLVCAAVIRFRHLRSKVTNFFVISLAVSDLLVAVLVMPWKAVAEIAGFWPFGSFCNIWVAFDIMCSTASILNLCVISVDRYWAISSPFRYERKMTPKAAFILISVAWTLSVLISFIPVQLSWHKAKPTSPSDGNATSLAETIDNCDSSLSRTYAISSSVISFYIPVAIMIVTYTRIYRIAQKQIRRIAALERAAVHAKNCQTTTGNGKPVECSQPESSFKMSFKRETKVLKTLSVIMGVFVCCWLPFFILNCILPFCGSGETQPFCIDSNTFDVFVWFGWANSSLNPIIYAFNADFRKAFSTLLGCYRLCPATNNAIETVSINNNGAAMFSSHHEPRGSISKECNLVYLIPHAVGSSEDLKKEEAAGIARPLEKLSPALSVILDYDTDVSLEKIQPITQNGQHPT
Chain of Phosphoglycerate kinase, glycosomal (Trypanosoma brucei brucei) (P07378 whole entry, looked up): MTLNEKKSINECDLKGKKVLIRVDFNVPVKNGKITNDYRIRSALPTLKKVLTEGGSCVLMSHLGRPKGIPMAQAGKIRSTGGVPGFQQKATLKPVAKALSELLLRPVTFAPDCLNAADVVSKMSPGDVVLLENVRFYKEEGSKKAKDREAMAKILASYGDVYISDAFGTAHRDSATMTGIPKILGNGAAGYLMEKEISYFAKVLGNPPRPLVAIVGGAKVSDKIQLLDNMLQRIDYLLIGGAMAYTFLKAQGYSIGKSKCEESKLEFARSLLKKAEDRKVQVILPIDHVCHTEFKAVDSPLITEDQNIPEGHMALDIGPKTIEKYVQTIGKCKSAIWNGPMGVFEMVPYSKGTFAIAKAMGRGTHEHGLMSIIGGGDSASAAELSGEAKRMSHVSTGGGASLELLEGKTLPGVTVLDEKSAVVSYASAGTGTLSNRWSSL
Chain of M-phase phosphoprotein 8 (Homo sapiens) (Q99549 whole entry, looked up): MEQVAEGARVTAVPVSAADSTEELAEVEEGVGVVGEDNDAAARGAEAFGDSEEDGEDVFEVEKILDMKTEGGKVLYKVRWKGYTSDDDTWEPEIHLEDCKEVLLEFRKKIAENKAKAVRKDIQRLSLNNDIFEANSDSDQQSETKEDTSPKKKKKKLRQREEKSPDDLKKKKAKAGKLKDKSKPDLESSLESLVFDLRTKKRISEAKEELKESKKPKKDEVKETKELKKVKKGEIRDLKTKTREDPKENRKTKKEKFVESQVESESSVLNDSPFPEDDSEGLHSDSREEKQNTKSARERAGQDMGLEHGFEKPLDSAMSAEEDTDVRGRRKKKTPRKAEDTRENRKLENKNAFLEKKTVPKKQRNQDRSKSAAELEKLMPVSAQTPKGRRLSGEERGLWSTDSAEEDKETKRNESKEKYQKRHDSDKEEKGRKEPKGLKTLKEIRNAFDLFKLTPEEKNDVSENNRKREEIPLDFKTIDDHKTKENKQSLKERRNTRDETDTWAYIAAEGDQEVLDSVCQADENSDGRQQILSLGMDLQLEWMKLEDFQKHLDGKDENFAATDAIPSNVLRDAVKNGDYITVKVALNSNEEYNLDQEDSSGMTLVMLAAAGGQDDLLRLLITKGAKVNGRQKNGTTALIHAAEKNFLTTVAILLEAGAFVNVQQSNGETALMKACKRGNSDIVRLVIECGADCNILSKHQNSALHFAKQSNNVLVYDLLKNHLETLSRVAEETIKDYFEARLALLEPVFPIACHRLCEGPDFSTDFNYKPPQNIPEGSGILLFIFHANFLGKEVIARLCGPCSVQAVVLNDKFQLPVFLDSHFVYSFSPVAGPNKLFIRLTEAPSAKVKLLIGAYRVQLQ
Chain of Thyrotropin receptor (Homo sapiens) (P16473 whole entry, looked up): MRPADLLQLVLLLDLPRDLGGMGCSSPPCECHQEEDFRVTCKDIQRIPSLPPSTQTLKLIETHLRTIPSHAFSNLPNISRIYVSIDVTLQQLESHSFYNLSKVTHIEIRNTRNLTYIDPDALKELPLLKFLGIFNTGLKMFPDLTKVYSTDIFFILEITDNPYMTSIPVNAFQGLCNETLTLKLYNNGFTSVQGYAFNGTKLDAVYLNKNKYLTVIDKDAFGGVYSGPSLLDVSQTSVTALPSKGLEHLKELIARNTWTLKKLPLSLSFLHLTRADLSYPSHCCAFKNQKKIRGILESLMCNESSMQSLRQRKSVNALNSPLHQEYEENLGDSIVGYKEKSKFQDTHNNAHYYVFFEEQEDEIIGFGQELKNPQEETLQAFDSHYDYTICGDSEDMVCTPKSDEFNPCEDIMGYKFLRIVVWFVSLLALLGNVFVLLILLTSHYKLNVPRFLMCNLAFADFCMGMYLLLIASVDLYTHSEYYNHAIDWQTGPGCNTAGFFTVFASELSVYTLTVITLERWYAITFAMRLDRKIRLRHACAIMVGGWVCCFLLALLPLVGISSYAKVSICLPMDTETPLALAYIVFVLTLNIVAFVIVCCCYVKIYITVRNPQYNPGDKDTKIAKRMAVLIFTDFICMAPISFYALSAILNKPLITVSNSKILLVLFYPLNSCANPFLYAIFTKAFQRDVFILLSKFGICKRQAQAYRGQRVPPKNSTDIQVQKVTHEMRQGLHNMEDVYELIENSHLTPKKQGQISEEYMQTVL
Chain of Methanococcus maripaludis chaperonin (MmCpn) (Q6LX38 1-543): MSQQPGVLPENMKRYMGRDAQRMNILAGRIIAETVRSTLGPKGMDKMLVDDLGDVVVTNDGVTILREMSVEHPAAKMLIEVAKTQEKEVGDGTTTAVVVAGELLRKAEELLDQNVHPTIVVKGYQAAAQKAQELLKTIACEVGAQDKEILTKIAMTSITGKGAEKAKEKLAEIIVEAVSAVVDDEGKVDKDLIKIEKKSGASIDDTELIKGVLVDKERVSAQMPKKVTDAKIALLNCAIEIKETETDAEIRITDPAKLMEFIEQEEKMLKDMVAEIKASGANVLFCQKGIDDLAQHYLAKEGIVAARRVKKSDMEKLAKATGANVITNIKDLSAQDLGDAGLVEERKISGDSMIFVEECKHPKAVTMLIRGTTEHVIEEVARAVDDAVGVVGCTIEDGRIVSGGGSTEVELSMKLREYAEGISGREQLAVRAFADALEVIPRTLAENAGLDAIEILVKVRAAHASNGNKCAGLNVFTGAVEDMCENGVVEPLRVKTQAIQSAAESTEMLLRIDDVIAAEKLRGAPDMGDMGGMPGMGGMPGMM

Cc1ncc(CNC(=O)N(CCCl)N=O)c(N)n1
inactive: Potency [1] | Potency [2] | outcome [3] | outcome [4] | outcome [5] | Potency [6] | Potency [7] | Potency [8] | Potency [9] | Potency [10] | activation [11] 1.5% | outcome [12] | Potency [13] | Potency [14] | outcome [15] | outcome [16] | Potency [17]

NN=C(N)N
4.74% and 3.63%: viability change [19]
inactive: Potency [1] | Potency [2] | outcome [3] | outcome [4] | Potency [6] | Potency [7] | Potency [8] | outcome [18] | Potency [9] | Potency [10] | Potency [19] | outcome [12] | Potency [13] | Potency [14] | outcome [15] | outcome [16] | Potency [17] | outcome [20]

CC(O)(CS(=O)(=O)c1ccc(F)cc1)C(=O)Nc1ccc(C#N)c(C(F)(F)F)c1 (stereo not given)
inactive: Potency [1] | Potency [2] | outcome [3] | Potency [6] | Potency [7] | Potency [8] | Potency [9] | Potency [10] | Potency [19] | outcome [12] | Potency [13] | Potency [14] | outcome [15] | outcome [16] | Potency [17]
-8.54%: viability change [19]

CN1C[C@H](CNC(=O)OCc2ccccc2)C[C@@H]2c3cccc4c3c(cn4C)C[C@H]21
active: Potency [2] 44.7 µM | Potency [8] 0.447 µM
inactive: Potency [1] | outcome [3] | outcome [5] | Potency [6] | Potency [7] | Potency [9] | activation [11] 7.38% | outcome [12] | Potency [14] | outcome [15] | outcome [16] | Potency [17] | outcome [20]

CNCC(O)c1ccc(O)cc1 (stereo not given)
inactive: Potency [1] | Potency [2] | outcome [3] | outcome [4] | outcome [5] | Potency [6] | Potency [7] | Potency [8] | Potency [9] | Potency [10] | activation [11] 1.12% | Potency [19] | outcome [12] | Potency [13] | Potency [14] | outcome [15] | outcome [16] | Potency [17]
-6.1%: viability change [19]

c1ccc2c(c1)OCC(C1=NCCN1)O2 (stereo not given)
inactive: Potency [1] | Potency [2] | outcome [3] | outcome [4] | outcome [5] | Potency [6] | Potency [7] | Potency [8] | Potency [9] | activation [11] 1.38% | outcome [12] | Potency [13] | Potency [14] | outcome [15] | outcome [16] | Potency [17]
active: Potency [10] 14.6 µM

COc1ccc(C(CN(C)C)C2(O)CCCCC2)cc1 (stereo not given)
inactive: Potency [1] | Potency [2] | outcome [3] | Potency [6] | Potency [7] | Potency [8] | outcome [18] | Potency [9] | Potency [10] | Potency [19] | outcome [12] | Potency [13] | Potency [14] | outcome [15] | outcome [16] | Potency [17]
3.45%: viability change [19]
